Hits are enriched below; roughly 0.79% of the tested compounds scored in any of these assays.
AmpC inh no detg: qHTS Inhibitors of AmpC Beta-Lactamase (assay without detergent). 0.52% of 330,000 active. AmpC nitrocefin hydrolysis, absorbance 480 nm, 0.0001% Triton. Potency, µM (doses to about 57.1 µM), inactives show top-dose activity change, negative = inhibition, most hits filed as inhibitors. P00811;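 note: plate controls were no compound for no effect and no enzyme for full effect; nearly all actives have a fitted effect of over 20% in size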
Target sequence (P00811 whole entry, looked up): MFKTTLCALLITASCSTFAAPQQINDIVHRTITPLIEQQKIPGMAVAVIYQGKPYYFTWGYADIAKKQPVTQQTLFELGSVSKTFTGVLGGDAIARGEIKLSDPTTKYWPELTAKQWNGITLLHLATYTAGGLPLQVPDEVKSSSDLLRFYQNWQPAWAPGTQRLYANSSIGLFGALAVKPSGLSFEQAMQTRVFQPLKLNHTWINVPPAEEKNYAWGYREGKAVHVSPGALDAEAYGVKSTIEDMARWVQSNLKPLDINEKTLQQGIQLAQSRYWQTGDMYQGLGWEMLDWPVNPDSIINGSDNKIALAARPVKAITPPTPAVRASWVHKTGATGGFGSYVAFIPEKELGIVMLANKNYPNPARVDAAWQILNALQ
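AmpC (5.3 nM in the dispensed reagent) in 20 mM phosphate pH 7.0 with 0.01% (detergent screen) or 0.0001% Triton X-100 was preincubated with compounds for 15 min at room temperature. Nitrocefin was then added from an 800 uM solution, and hydrolysis was followed at 480 nm.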
RE007 growth inh: qHTS Assay for Inhibitors of the HIV-1 protein Vpr; S. pombe RE007 Vpr strain, BacTiter-Glo ATP luminescence, 24 h; Potency, µM (top dose mostly 92.2 µM), inactives show at the top dose activity change, negative = less growth, actives largely listed as inhibitors; 0.21% of 360,000 active; AID 651644, 2012; active = well fitted falling curve with a large enough effect; inconclusive = small, poorly fitted or top-dose-only effect; inactive = no such curve, though single readings can be large or run the other way; note: nearly all actives have a fitted effect of over 50% in size
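Fission yeast RE007 carrying one integrated HIV-1 vpr copy, seeded at OD 0.01 in PMG+AL medium with 23 nL pinned compound. Grown 24 h at 30 degrees; viability read by BacTiter-Glo luminescence after 5 min.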
AmpC inh detg: qHTS Inhibitors of AmpC Beta-Lactamase (assay with detergent); P00811; AmpC hydrolysis of nitrocefin, absorbance 480 nm, 0.01% Triton; Potency, µM (series often up to 114 µM), without a hit: at the highest dose activity change, negative = inhibition, actives largely listed as inhibitors; 0.041% of 370,000 active;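 note: 0% = no-compound wells and -100% = no-enzyme wells; nearly all actives have a fitted effect of over 25% in size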
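20 mM phosphate pH 7.0 + 0.01% (detergent screen) or 0.0001% Triton X-100; 5.3 nM AmpC reagent; cpd preinc 15 min RT; nitrocefin (800 uM stock) to start; A480 q20 s × 4 min; Activity was normalised to no-enzyme and no-compound control wells.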
AMA1-RON2 inh: qHTS for Inhibitors of AMA1-RON; Towards Development of Antimalarial Drug Lead: Primary Screen. 0.2% of 360,000 active. AlphaScreen AMA1-biotinylated RON2 peptide binding. Potency, µM (titrated, usually from 58.2 µM), for the others: at the top dose activity change, negative = inhibition, most hits filed as inhibitors. Plasmodium falciparum AMA1 (3D7) - RON2 peptide interaction;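 note: 0% = vehicle wells and -100% = peptide control; nearly all actives have a fitted effect of over 45% in size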
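AMA1 (3D7) with his tag at 25 nM final met compounds first, then biotinylated RON2 peptide at 25 nM; detection used donor plus acceptor beads, 10 µg/mL apiece, read by AlphaScreen after 30 min at room temperature.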
The depositor's hits bear a star; ? = inconclusive; nt = no result given; [ ] = another dose, or the depositor's remark. Unless noted, calls come from the whole dose curve; as a rule, active = well fitted curve in the direction sought with a large enough effect; inconclusive = small, poorly fitted or top-dose-only effect, or another doubt; inactive = no such curve, though single readings can be large; an effect the other way counts as inactive or inconclusive. Unless noted, % is set by controls: 0 for no effect and ±100 for the full control effect; potency is the fitted concentration of half-maximal effect.

SMILES | AmpC inh no detg | RE007 growth inh | AmpC inh detg | AMA1-RON2 inh
O=C(Cn1cc2c(n1)CCCCC2)NCc1ccccc1 | -4% | -5% | ? | 12%
S=C1NC2=C(CCC/C2=C\c2ccccc2)C(c2ccccc2)N1 (configuration not stated) | 11µM* | -14% | -12% | -6%
CCCCCc1cc(=O)oc2c(C(CCN3CCCCC3)c3ccc4c(c3)OCO4)c(OC)cc(OC)c12 (configuration not stated) | 142% | 2% | 5% | -15%
CCCS(=O)(=O)c1nc(S(=O)(=O)c2ccc(C)cc2)c(NCc2ccccc2)s1 | nt | nt | 1% | nt
Cc1ccc(S(=O)(=O)N2CCN(CCc3ccccc3)CC2)c(C)c1 | 25% | 5% | 0% | ?
O=C(/C=C/c1ccc(Cl)cc1Cl)c1nc2ccccc2[nH]1 | -12% | 7.9µM* | 2% | 1%
Cc1cc(C)cc(N=Cc2ccc([N+](=O)[O-])s2)c1 | -14% | 40µM* | -6% | -27%
Cc1cccc(/C=C/C(=O)c2ccc(NC3=NCCCS3)cc2)c1 | -28% | -13% | -1% | -22%
Cc1ccc(-n2ncc3c(Nc4ccc(Oc5ccccc5)cc4)ncnc32)c(C)c1 | nt | nt | 10% | nt
O=C(CC1S/C(=N/N=C/c2c[nH]c3ccccc23)NC1=O)Nc1ccccc1 (configuration not stated) | 25µM* | 12% | -3% | 51%
CCCCn1c(N)c(N(CC(C)C)C(=O)CN2C(=O)NC3(CC(C)CC(C)(C)C3)C2=O)c(=O)[nH]c1=O (configuration not stated) | 35µM* | -24% | -10% | -10%
Oc1c(CN2CCOCC2)cc(CN2CCOCC2)c(O)c1O | nt | 3% | nt | 11µM*
S=c1[nH]c(-c2ccccc2)cn1/N=C/c1cccc2ccccc12 | 2.5µM* | 0% | -1% | 47%
COc1cccc(OC)c1C(=O)N[C@@H]1C(=O)N2[C@@H]1SC(C)(C)[C@@H]2C(=O)O | nt | -5% | nt | 33%
O=[N+]([O-])c1ccc(C(c2ccc([N+](=O)[O-])cc2)c2ccc([N+](=O)[O-])cc2)cc1 | nt | 2% | nt | ?
COc1cc(OC)c2c(-c3ccccc3)cc(=O)oc2c1C(CCN1CCN(c2ccccc2)CC1)c1ccc(N(C)C)cc1 (configuration not stated) | 69% | -16% | 3% | 7.9µM*
CCOC(=O)c1oc2ccccc2c1NC(=O)c1ccc(Cl)s1 | 7.1µM* | -19% | ? | 2%
CCc1ccc(Nc2nnc(SCC(=O)Nc3sccc3C(N)=O)s2)cc1 | 16µM* | 11% | 5% | 13%
Cc1ccc([N+](=O)[O-])cc1-c1ccc(/C=C(\C#N)c2[nH]nc(N)c2C#N)o1 | 32µM* | 3% | 2% | -2%[11.6 µM]
O=C(CC1S/C(=N/N=C/c2ccco2)NC1=O)Nc1ccccc1 (configuration not stated) | -31% | -22% | 5% | 91%
COc1ccc(-c2cc(C(=O)Oc3ccccc3)c3cc(C)ccc3n2)cc1 | nt | nt | 19% | nt
COc1ccc(Cn2c(SCc3ccc(C(=O)NC4CCCC4)cc3)nc3cccnc32)cc1 | nt | nt | 17% | nt
COc1cccc2c(=O)n(CC(=O)Nc3ccccc3)ccc12 | 50µM* | 8% | -11% | -4%
CC1=NN(c2ccccc2)C(=O)/C1=C\C=C\c1ccccc1 | -15% | 6% | -1% | 6.3µM*
COc1ccc(OC)c(NC(=O)CSc2sc3c(O)cc(=O)[nH]c3c2C#N)c1 | -20% | ? | 4% | ?
SMILES | AmpC inh no detg | RE007 growth inh | AmpC inh detg | AMA1-RON2 inh
O=C(Cn1c(SCC(=O)Nc2ccc(F)cc2)nc2ccccc21)NCc1ccc(Cl)cc1 | nt | nt | 9% | nt
NC(=S)N/N=C/c1ccc(-c2cc(Cl)c(Cl)cc2Cl)o1 | 20µM* | 4% | 0% | 64%
CCCCCCOc1ccc(N2C(=O)CC(N3CCC(C(=O)OCC)CC3)C2=O)cc1 (configuration not stated) | 7% | 5% | -1% | -6%
Nc1nc(-c2ccc(Cl)cc2)c(N=Nc2ccc(S(=O)(=O)N3CCOCC3)cc2)s1 | -28% | 15% | -11% | -8%
C=CCOc1ccc(C(c2c(C(=O)O)[nH]c3ccccc23)c2c(C(=O)O)[nH]c3ccccc23)cc1 | 22µM* | 14% | 5% | -11%
Cc1ccc(CNC(=S)Nc2ccc(NS(=O)(=O)c3ccc(C)cc3)cc2)cc1 | 2.2µM* | -24% | 0% | -9%

Screening results: PubChem BioAssay, National Center for Advancing Translational Sciences (NCATS)
